High-throughput results from PubChem.
HCMV antiviral – qHTS Assay for inhibitors of the human cytomegalovirus (HCMV); HFF cells, HCMV-luciferase reporter, 72 h; hits give low values; activity change, negative = inhibition, % at 57.5 µM; hit rate 4.5% among 410,000; AID 1259415, 2018; in the data active means activity change below about -60%; inconclusive means no clear call, values can overlap the other calls; inactive means above about -39%
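Two compound doses tested in HFFs infected with HCMV-luciferase, MOI 1 PFU/cell, 72 h at 37C. Lysate luminescence read with OneGlo; data normalized against buffer-only and 10uM Salinomycin inhibitor controls.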
Pf growth 96h – Primary qHTS for delayed death inhibitors of the malarial parasite plastid, 96 hour incubation | P. falciparum luciferase reporter growth, 96 h | Potency, µM (top dose mostly 28.7 µM), usual class: inhibitors | hit rate 6.9% among 320,000 | AID 504834, 2011
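Erythrocytes infected with luciferase-expressing P. falciparum were dispensed at 2% hematocrit and 0.05% parasitemia (final), then incubated with compounds 96 hours at 37 C in 5% CO2. Luminescence after detection reagent addition reported growth.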
LASV entry inh – qHTS for Inhibitors of binding or entry into cells for Lassa Virus. Lassa virus pseudotype entry inhibition, cell reporter. Potency, µM (titrated, usually from 37.9 µM), actives largely listed as inhibitors. hit rate 1.2% among 300,000. AID 540256, 2011; calls by dose curve; tested in HEK293 cells; further: nearly all actives have a fitted effect of over 50% in size
Pf growth 48h – Primary qHTS for delayed death inhibitors of the malarial parasite plastid, 48 hour incubation; Potency, µM (doses to about 28.7 µM), most hits filed as inhibitors; hit rate 5.9% among 310,000; P. falciparum luciferase growth in erythrocytes, 48 h
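Luciferase-expressing P. falciparum in infected erythrocytes (2% hematocrit, 0.1% parasitemia final) in RPMI 1640/0.5% Albumax were exposed to compound for 48 hours at 37 C, 5% CO2; growth read as luminescence.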
HCV inh – qHTS Assay for Inhibitors of Hepatitis C Virus (HCV) | Huh7.5.1 HCVcc-Cre infection, luciferase reporter, 44 h | Potency, µM (doses to about 41.8 µM), actives largely listed as inhibitors | hit rate 3.4% among 340,000 | AID 651820, 2012
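After 44 h co-culture of compound, cells and HCVcc-Cre (~0.5 moi), substrate is added for 15 min at room temperature and luciferase measured over 15 sec. Cells were seeded at 1,000/well and pre-cultured 4 h.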
Marburg entry inh – qHTS for inhibitors of binding or entry into cells for Marburg Virus; Marburg virus pseudotyped entry inhibition, cell reporter; hit rate 1.8% among 300,000; Potency, µM (series often up to 37.8 µM), most hits filed as inhibitors; AID 540276, 2011; calls by dose curve; tested in HEK293 cells
A number is an active result; ! = not active in a repeat; [ ] = another dose, or the depositor's remark. An excerpt weighted towards active compounds, which were near 14% of everything screened. Unless noted, the call rests on the fitted dose curve; in most records, active means well fitted inhibition curve with a large enough effect; inconclusive means small, poorly fitted or top-dose-only effect, or another doubt; inactive means no such curve, though single readings can be large or run the other way.

What do the screens show for `O=C1CN(C(=O)COC(=O)c2ccc(Cl)c(S(=O)(=O)N3CCCCC3)c2)c2ccccc2N1`?
HCMV antiviral: inactive; HCV inh: inactive

Results for O=C(NC(c1ccccc1)c1c(O)ccc2ccccc12)c1ccccc1Cl (stereo not drawn) ?
HCMV antiviral: inactive; Pf growth 96h: inconclusive; LASV entry inh: inconclusive; Pf growth 48h: inconclusive; HCV inh: 14.1µM; Marburg entry inh: inactive

How did Cc1ccc(C(=O)NCC(=O)OCC(=O)Nc2cc(S(=O)(=O)N3CCOCC3)ccc2Cl)s1 do in these assays?
HCMV antiviral: inactive; LASV entry inh: inactive; HCV inh: inconclusive; Marburg entry inh: inactive

How did COC(=O)COc1ccc2oc(=O)cc(-c3cc4ccccc4o3)c2c1 do in these assays?
HCMV antiviral: inactive; Pf growth 96h: inactive; Pf growth 48h: inactive; HCV inh: inactive

How did Cc1cccc(-n2c(SCc3cc(=O)n4ccsc4n3)nc3ccccc32)c1 do in these assays?
HCMV antiviral: inactive; Pf growth 96h: 4.1µM; LASV entry inh: inactive; Pf growth 48h: 2.9µM; HCV inh: 7.9µM; Marburg entry inh: inactive

Results for c1ccc(Cc2cc[n+](Cc3ccccn3)cc2)cc1 ?
HCMV antiviral: inactive; Pf growth 96h: 1µM; LASV entry inh: inactive; Pf growth 48h: 4.1µM; HCV inh: inactive; Marburg entry inh: inactive

How did Cn1ccsc1=NC(=O)c1ccc([N+](=O)[O-])o1 do in these assays?
HCMV antiviral: -91; Pf growth 96h: inconclusive; Pf growth 48h: inactive; HCV inh: inconclusive

Results for CCN1C(=O)[C@H]2[C@@H](c3ccc(OC)cc3)N3C(=O)CN(CC4CC4)C(=O)[C@@]3(C)[C@H]2C1=O ?
HCMV antiviral: inactive; Pf growth 96h: inactive; Pf growth 48h: inactive; HCV inh: 10µM

How did CCOc1ccc(CNC(=O)c2cc3ccccn3n2)cc1 do in these assays?
HCMV antiviral: inactive; LASV entry inh: inconclusive

How did Cc1ccc(CN2CC(C(=O)Nc3ccc(S(=O)(=O)N4CCCCC4)cc3)CC2=O)cc1 (stereo not drawn) do in these assays?
HCMV antiviral: -68.5; LASV entry inh: inconclusive; HCV inh: inactive; Marburg entry inh: inactive

How did Cc1ccc(OCC(O)Cn2c(=N)n(CCN3CCCCC3)c3ccccc32)cc1 (stereo not drawn) do in these assays?
HCMV antiviral: -82.4!; Pf growth 96h: inactive[5.75 µM]; LASV entry inh: inconclusive; Pf growth 48h: 3.7µM; HCV inh: 2.51µM; Marburg entry inh: 8.2µM

How did COc1ccc(NC(=O)C2CCN(C(=O)[C@@H]3Cc4ccccc4CN3C(=O)OC(C)(C)C)CC2)cc1 do in these assays?
HCMV antiviral: inactive; Pf growth 96h: inconclusive; Pf growth 48h: inconclusive; HCV inh: inactive

What do the screens show for `CCC(C)C1O[C@]2(C=CC1C)CC1CC(C/C=C(\C)[C@H](OC3CC(OC)C(O[C@H]4CC(OC)[C@@H](O)C(C)O4)C(C)O3)[C@@H](C)/C=C/C=C3\COC4C(O)C(C)=C[C@H](C(=O)O1)[C@@]34O)O2` (stereo partly drawn)?
Pf growth 96h: 13µM; Pf growth 48h: 15µM

What do the screens show for `Cc1ccc(OCC(O)Cn2c(=N)n(CCN3CCOCC3)c3ccccc32)cc1` (stereo not drawn)?
HCMV antiviral: inactive; Pf growth 96h: inactive; LASV entry inh: inactive; Pf growth 48h: inconclusive; HCV inh: inactive; Marburg entry inh: inconclusive

What do the screens show for `Cc1ccc(NC(=O)N2C(=O)C3(OCCO3)c3ccccc32)cc1`?
HCMV antiviral: inactive; Pf growth 96h: 6.6µM; LASV entry inh: inactive; Pf growth 48h: inactive; HCV inh: inactive; Marburg entry inh: inconclusive

How did O=C(CC1(O)C(=O)N(Cc2cccc3ccccc23)c2ccccc21)c1cccnc1 (stereo not drawn) do in these assays?
HCMV antiviral: inactive; Pf growth 96h: 3.7µM; LASV entry inh: inconclusive; HCV inh: inconclusive; Marburg entry inh: inactive

What do the screens show for `COc1ccc(-c2noc(CCC(=O)Nc3cccc(C)c3)n2)cc1`?
HCMV antiviral: inactive; Pf growth 96h: inconclusive; LASV entry inh: inactive; Pf growth 48h: inactive; HCV inh: inconclusive; Marburg entry inh: inactive

How did Cc1nc(-n2nc(C)c(Cc3ccccc3Cl)c2C)sc1C(=O)N1CCC(C)CC1 do in these assays?
HCMV antiviral: inactive; LASV entry inh: inactive; Marburg entry inh: inactive

How did C#C[C@]1(O)CC[C@@H]2[C@H]3CCC4=CC(=O)CC[C@H]4[C@H]3C(=C)C[C@@]21CC do in these assays?
Pf growth 96h: inactive; Pf growth 48h: inactive

How did O=[N+]([O-])c1cc(Cl)c(O)c(-[n+]2c(-c3ccccc3)cc(-c3ccccc3)cc2-c2ccccc2)c1 do in these assays?
HCMV antiviral: -75; Pf growth 96h: inconclusive; Pf growth 48h: inconclusive; HCV inh: inconclusive

What do the screens show for `Cn1c(C=O)c(C#Cc2ccccc2)c2ccccc21`?
HCMV antiviral: inactive; Pf growth 96h: inconclusive; Pf growth 48h: 11.7µM; HCV inh: 7.94µM

What do the screens show for `Cc1cc(C)cc(NC(=O)N2CCC(C(N)=O)(N3CCCCC3)CC2)c1`?
HCMV antiviral: inactive; LASV entry inh: inactive; Marburg entry inh: inactive

Results for O=C([O-])c1cc(-c2ccccc2)cc(-c2ccccc2)[n+]1Cc1ccccc1 ?
HCMV antiviral: -79; Pf growth 96h: 0.52µM; Pf growth 48h: 0.52µM; HCV inh: inactive

What do the screens show for `Cc1cccc2c(=O)cc(CSCC(=O)Nc3ccc(Cl)cc3)[nH]c12`?
HCMV antiviral: inactive; LASV entry inh: inactive

How did CC(=O)N1N=C(c2ccc(C)c([N+](=O)[O-])c2)OC1(C)C do in these assays?
HCMV antiviral: inactive; Pf growth 96h: inconclusive; Pf growth 48h: 9.3µM; HCV inh: inactive

Results for CCOc1ccccc1NC(=O)CN1C(=O)C(=O)N(Cc2ccco2)C1=O ?
HCMV antiviral: inactive; Pf growth 96h: inactive; LASV entry inh: inconclusive; Pf growth 48h: 12µM; HCV inh: inactive; Marburg entry inh: inactive

How did Clc1ccc(-c2cc(-c3nnc4n3CCCCC4)c3ccccc3n2)cc1 do in these assays?
HCMV antiviral: -72; Pf growth 96h: inactive; LASV entry inh: inactive; Pf growth 48h: inactive; HCV inh: inactive; Marburg entry inh: inactive

What do the screens show for `Cc1ccc(CN2CCN(CC(=O)N3CCc4ccccc4C3)C2=O)cc1`?
Pf growth 96h: 17µM; Pf growth 48h: inactive; Marburg entry inh: inactive

Results for COc1ccc(OC)c(CCNC(=O)C(C)n2nc(C)c3c(C)n(-c4ccc(C)cc4)nc3c2=O)c1 (stereo not drawn) ?
HCMV antiviral: -77!; Pf growth 96h: inconclusive; LASV entry inh: inactive; Pf growth 48h: inconclusive; HCV inh: 2.8µM

What do the screens show for `O=C(CCN1C(=O)COc2ccccc21)N1CCCCC1`?
HCMV antiviral: inactive; Pf growth 96h: inactive; LASV entry inh: inactive; HCV inh: inactive; Marburg entry inh: inactive
